This is a sample that favours compounds with a hit; in the whole collection about 19% have one here.
TDP1 cell noCPT = qHTS for Inhibitors of human tyrosyl-DNA phosphodiesterase 1 (TDP1): qHTS in cells in absence of CPT. Potency, µM (doses to about 46.2 µM), for inactives: at the top dose activity change, negative = growth inhibition, most hits filed as inhibitors. DT40 Tdp1-/- hTDP1 cells, no CPT, ATP luminescence, 48 h. 420,000 tested, 15% active; also: nearly all actives have a fitted effect of over 55% in size
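A cellular qHTS used chicken DT40 cells lacking endogenous Tdp1 but carrying stably transfected human TDP1. Compounds were applied without camptothecin, and cell growth kinetics were judged by ATP-dependent luminescence after ≥48 hr.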
HT1080NT lethal = qHTS for induction of synthetic lethality in tumor cells producing 2HG: qHTS for the HT-1080-NT fibrosarcoma cell line; HT-1080-NT fibrosarcoma viability, CellTiter-Glo ATP luminescence, 48 h; Potency, µM (top dose mostly 46.1 µM), inactives show at the top dose activity, negative = less viability, most hits filed as cytotoxic; 360,000 tested, 1.6% active; AID 686970, 2013;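 also: NT is the 2HG producing partner of a matched IDH1 knockdown line; 0% = DMSO-treated cells and -100% = media-only wells without cells; nearly all actives have a fitted effect of over 55% in size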
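Read-out is CellTiter-Glo luminescence after 10 minutes at room temperature, following 48 hours' compound treatment of HT-1080-NT cells (750 cells/well, RPMI, 5% FBS, 37 degrees C).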
DT40 TDP1 CPT = qHTS for Inhibitors of human tyrosyl-DNA phosphodiesterase 1 (TDP1): qHTS in cells in presence of CPT | chicken DT40 Tdp1-/-;hTDP1 cells + 20 nM CPT, ATP luminescence, 48 h | 420,000 tested, 12% active | AID 686979, 2013 | Potency, µM (titrated, usually from 46.2 µM), for inactives: top-dose activity change, negative = growth inhibition, usual class: inhibitors; also: nearly all actives have a fitted effect of over 55% in size
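Cell growth measured by CellTiter-Glo luminescence after a minimum 48 h, 37 C compound exposure with 20 nM CPT in Tdp1-knockout DT40 cells stably expressing hTDP1, seeded 400/well; qHTS titration format.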
KB-3-1 cytotox = qHTS assay for MDR1-selective chemotherapeutics: Primary screen using the parental adenocarcinoma cell KB-3-1; KB-3-1 viability, CellTiter-Glo ATP luminescence, 72 h; Potency, µM (series often up to 46.1 µM), most hits filed as cytotoxic; 400,000 tested, 1.4% active; AID 1347075, 2019; also: nearly all actives have a fitted effect of over 60% in size
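Luminescent ATP read-out (CellTiter-Glo) measures survival of drug-naive KB-3-1 cells after 72 h compound exposure at 37 °C. Titration series was screened from lowest to highest concentration, with DMSO vehicle plates as background controls.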
KB-V1 cytotox = qHTS assay for MDR1-selective chemotherapeutics: Primary screen using the drug-selected MDR subline cells KB-V1. KB-V1 MDR cells viability, CellTiter-Glo, 72 h. Potency, µM (titrated, usually from 46.1 µM), hits mostly cytotoxic. 400,000 tested, 3.4% active. AID 1347076, 2019; also: nearly all actives have a fitted effect of over 60% in size
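KB-V1 cells (P-gp-expressing MDR subline of KB-3-1) in phenol-red-free DMEM with 10% FBS were exposed to library compounds over a concentration series for 72 h at 37 degrees C. Viability read by CellTiter-Glo luminescence; concentration-effect curves fitted after normalization.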
HT1080 IDH1KD tx = qHTS for induction of synthetic lethality in tumor cells producing 2HG: qHTS for the HT-1080-IDH1KD cell line | Potency, µM (titrated, usually from 46.1 µM), for the others: top-dose activity, negative = toxicity, most hits filed as cytotoxic | HT-1080 IDH1 knockdown viability, ATP luminescence, 48 h | 360,000 tested, 2% active;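 also: 0% = DMSO wells and -100% = cell-free medium wells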
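Knockdown cells (IDH1KD HT-1080) received compounds 2 h after plating at 750 cells/well and were kept 48 h at 37 °C in 5% FBS RPMI. A CellTiter-Glo luminescence read gave % activity for curve fitting.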
Starred values were filed as active, the others as inactive; i = inactive; u = inconclusive; x = no result given; [ ] = remark or other dose. Calls follow the shape of the dose curve; as a rule, active = well fitted curve in the direction sought with a large enough effect; inconclusive = small, poorly fitted or top-dose-only effect, or another doubt; inactive = no such curve, though single readings can be large; an effect the other way counts as inactive or inconclusive. Unless noted, % is scaled to controls: 0 for no effect and ±100 for the full control effect; potency is read from the fitted curve at half-maximal effect.

SMILES	TDP1 cell noCPT	HT1080NT lethal	DT40 TDP1 CPT	KB-3-1 cytotox	KB-V1 cytotox	HT1080 IDH1KD tx
O=C(CN(c1ccc(F)cc1)S(=O)(=O)c1ccccc1)NC1CCCCCC1	-20.1%	2.8%	u	x	x	21.3%
COCCNC(=O)c1ccc2c3n(nc2c1)-c1ccc(Cl)cc1CO3	20.6µM*	24.6%	u	i	i	27.0%
C(=C\c1ccccn1)/c1ccncc1	-8.7%	5.5%	-10.0%	i	u	10.8%
Cc1ccc(-c2csc3nc(SCC(N)=O)n(Cc4ccccc4)c(=O)c23)cc1	u	u	u	i	20.6µM*	u
COc1ccc(CCNc2ccncn2)cc1	14.6µM*	-2.4%[9.24 µM]	9.2µM*	i	i	-4.6%
COc1ccc2c(c1)C1=NN(/C(C)=C/C(C)=O)C(c3cccc(F)c3)C1CC2 (centres undefined)	-15.2%	-14.4%	-0.2%	i	i	-12.0%
CCN(CC)S(=O)(=O)c1ccc2c(c1)N(CC(=O)N1CCN(c3cccc(C)c3C)CC1)C(=O)CO2	14.6µM*	x	18.4µM*	i	i	x
Cc1cccc(NC(=O)c2ccc(N3CCCCC3)c([N+](=O)[O-])c2)n1	13µM*	-9.9%	u	u	5.17µM*	-4.8%
Cc1nc(C(=O)Nc2ccc(Cl)cc2Cl)nn1-c1cc(OC(C)C)c(Cl)cc1Cl	u	10.5%	u	i	i	0.8%
CC(=O)N1c2ccc(S(=O)(=O)N3CCC(C(=O)Nc4cccc(C)n4)CC3)cc2CC1C (centres undefined)	u	-5.6%	u	u	i	-27.4%
Cc1cc(C)[n+]2[nH]c(N)c(N=Nc3ccccc3)c2n1	16.4µM*	-12.5%	u	i	i	-13.5%
CCOC(=O)N1CCN(C(=O)C2CCCN(c3nc4ccc(OCC)cc4s3)C2)CC1 (centres undefined)	u	0.0%	u	i	i	-0.2%
Cn1nc(C(=O)Nc2ccc3c(c2)OCCO3)c2ccccc2c1=O	-6.5%	-0.7%	-18.3%	i	i	7.5%
COc1ccc(/C=C\C(=O)O[C@@H]2C(O)C(O[C@@H]3OC(C)[C@H](O[C@@H]4OCC(O[C@H]5O[C@H](CO)[C@@H](O)C(O)C5O)C(O)C4O)C(O)C3O)[C@H](OC(=O)[C@]34CCC(C)(C)C[C@@H]3C3=CCC5[C@@]6(C)CC(O)C(O[C@@H]7OC(CO)C(O)[C@H](O)[C@H]7O)[C@@](C)(C(=O)O)C6CC[C@@]5(C)[C@]3(CO)CC4)O[C@H]2C)cc1 (some centres undefined)	5.17µM*	u	3.66µM*	i	i	20.6µM*
O=c1[nH]c(SCc2cccc(F)c2)nc2c1CCCC2	u	-2.0%	u	i	14.6µM*	1.2%
NC(N)=NCc1cccc(I)c1	2.91µM*	-25.7%	6.51µM*	i	i	u
Cc1nonc1C(=O)N1CCCC(Nc2ccc(C(C)C)cc2)C1 (centres undefined)	2.31µM*	3.2%	33.2%	i	u	19.8%
CCNc1nc(NCC)nc(N/N=C/c2ccc([N+](=O)[O-])o2)n1	16.4µM*	-6.9%	16.4µM*	u	20.6µM*	-10.8%
CC(C)(C)C1CCc2onc(C(=O)Nc3cccnc3)c2C1 (centres undefined)	-18.7%	-8.7%	-15.3%	i	i	-18.5%
CCOC(=O)N=Nc1c(O)n(Cc2ccccc2)c2ccccc12	u	6.8%	u	i	i	0.0%
CCNc1ncc2nc(-c3ccc(F)cc3)c(=O)n(-c3ccc(OC)cc3)c2n1	0.581µM*	x	0.731µM*	x	x	x
CC(C)(C)NC(=O)NC(=O)Cn1cc(C(F)(F)F)ccc1=O	-5.2%	-6.4%	-13.4%	i	i	-6.5%
CCOC(=O)c1cc(C#N)c(SCc2ccc(C#N)cc2)nc1C	-21.5%	-1.3%	-6.3%	i	2.31µM*	-16.6%
COc1ccccc1NC(=O)c1cc(-c2cc(OC)c(OC)c(OC)c2)nc2ccccc12	7.31µM*	-11.9%	9.2µM*	i	u	-7.2%
COc1ccc(Nc2c(-c3ccc(F)cc3)nc3nc(C)cc(C)n23)cc1	16.4µM*	-13.9%	10.3µM*	i	u	0.2%
COc1ccc(C(=O)NCCc2c[nH]c3ccccc23)cc1	-18.1%	0.9%	u	i	i	-2.1%
COc1cccc(-c2nc(CS(=O)(=O)CC(=O)NCCc3ccc(Cl)cc3)c(C)o2)c1	u	x	u	i	i	x
CC(C)Oc1ccc(CNC(=O)c2ccc(CN3CC(=O)N4CCCCC4C3=O)cc2)cc1 (centres undefined)	-3.6%	x	0.4%	i	i	x
O=C(Nc1cccc(-c2csc(Nc3ccc(Cl)cc3)n2)c1)c1ccccc1	16.4µM*	u	8.2µM*	i	i	u
Cc1ccc2[nH]c(=O)c3cc(C(=O)NCCN4CCN(C)CC4)sc3c2c1	-19.6%	-3.2%	-19.5%	i	u	-0.2%

Source: PubChem (National Center for Advancing Translational Sciences (NCATS))
